The text below walks through data of PubChem BioAssay (NCI).

Some test systems named below: NCI-H23 lung; NCI-H226 lung; NCI-H322M lung; HOP-62 NSCLC; NCI-H460 lung; HOP-92 NSCLC; NCI-H522 lung; A549/ATCC NSCLC; 786-0 renal; COLO 205 colon; DU-145 prostate; K-562 leukemia; MALME-3M melanoma; MDA-MB-231 breast; SF-268 CNS; SF-295 CNS; SF-539 CNS; UACC-257 melanoma; M14 melanoma; RXF 393 renal.
Holding throughout (assay): NCI-60 one-dose screen, 48 h (100 = growth as untreated, 0 = no growth, -100 = all killed)
What all share (details): 10 µM unless noted

Compounds without any hit were thinned out: in the full panel of roughly 83,000, 20% have a hit.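 Cell lines were cultured in 96-well plates, exposed to a single compound concentration, and assessed for percent growth 48 hours later.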 Unmarked numbers belong to inactive results. Activity calls are given as the source filed them. How the source made its calls: active means growth percent below 10; inactive means the rest.

As for `CC(=O)NCCCS(=O)(=O)O`, the growth was 101% with NCI-H23 lung; 119% in the assay on NCI-H226 lung; 107% with NCI-H322M lung; 105% with HOP-62 NSCLC; 101% with NCI-H460 lung; 82.2% in the assay on HOP-92 NSCLC. In addition, the growth in the assay on NCI-H522 lung was 83.4%; in the assay on A549/ATCC NSCLC, 114%; with 786-0 renal it was 99.6%; in the assay with COLO 205 colon, 105%; in the assay with DU-145 prostate, 118%; in the assay with K-562 leukemia it was 94.8%. In addition, the growth in the assay on MALME-3M melanoma is 106%; in the assay with MDA-MB-231 breast, 102%; in the assay on SF-268 CNS, 111%; in the assay on SF-295 CNS, 94.6%; in the assay on SF-539 CNS it was 99.5%; in the assay on UACC-257 melanoma, 104%. In addition, the growth in the assay with M14 melanoma was 111%.

`O=C(Cc1ccc(/C=C/C(=O)c2ncc[nH]2)cc1)Nc1ccc(C(F)(F)F)cc1`: the growth with NCI-H23 lung is 33.4%; in the assay with NCI-H226 lung, 78.9%; with NCI-H322M lung, 71.5%; with HOP-62 NSCLC, 25.8%; in the assay with NCI-H460 lung, 27.1%; with HOP-92 NSCLC, 70%. In addition, the growth is 54.7% in the assay with NCI-H522 lung; 30.8% in the assay on A549/ATCC NSCLC; -43.1% (active) with 786-0 renal; 36.3% in the assay with COLO 205 colon; 16.5% in the assay on DU-145 prostate; 4.21% (active) with K-562 leukemia. For the same molecule, the growth was 86.2% in the assay with MALME-3M melanoma; 32.5% with MDA-MB-231 breast; 34% in the assay with RXF 393 renal; 14.4% in the assay with SF-268 CNS; 22.9% in the assay with SF-295 CNS; -10.1% (active) in the assay with SF-539 CNS. Moreover, the growth in the assay with UACC-257 melanoma was 82.1%; with M14 melanoma it was 25.1%.

As for `O=C(CCN1CCCC1)Nc1ccc2c(Nc3ccccc3)c3ccccc3nc2c1`, the growth with NCI-H23 lung was 22.1%; with NCI-H226 lung, 41.9%; in the assay on NCI-H322M lung it was 7.35% (active); with HOP-62 NSCLC it was 12.1%; in the assay with NCI-H460 lung, -60.7% (active); in the assay on HOP-92 NSCLC, 14.3%. Moreover, the growth is -33.7% (active) in the assay on NCI-H522 lung; 10.1% with A549/ATCC NSCLC; 10.1% in the assay with 786-0 renal; -37.4% (active) in the assay with COLO 205 colon; -28.5% (active) with DU-145 prostate; 0.263% (active) in the assay with K-562 leukemia. For the same molecule, the growth with MALME-3M melanoma is -85.1% (active); in the assay on MDA-MB-231 breast, 3.81% (active); in the assay on RXF 393 renal it was 8.26% (active); with SF-268 CNS, 26.1%; with SF-295 CNS it was 33.4%; with SF-539 CNS it was -62.5% (active). Besides, the growth was -39.5% (active) in the assay on UACC-257 melanoma and -77.4% (active) in the assay on M14 melanoma.

For `CC(C)(C)OC(=O)N1CCN(c2ccc(N)cc2)C(=O)C1`, the growth in the assay with NCI-H23 lung is 97.7%; in the assay with NCI-H226 lung, 100%; in the assay with NCI-H322M lung it was 107%; in the assay on HOP-62 NSCLC, 106%; in the assay on NCI-H460 lung, 111%; in the assay on HOP-92 NSCLC, 127%. In addition, the growth was 107% in the assay with NCI-H522 lung; 104% in the assay with A549/ATCC NSCLC; 100% with 786-0 renal; 113% in the assay with COLO 205 colon; 115% in the assay on DU-145 prostate; 99.9% with K-562 leukemia. The growth with MALME-3M melanoma is 106%; in the assay with MDA-MB-231 breast, 98.8%; in the assay on RXF 393 renal it was 110%; in the assay with SF-268 CNS, 103%; in the assay with SF-295 CNS it was 98.2%; in the assay with SF-539 CNS it was 107%. For the same molecule, the growth with UACC-257 melanoma was 107%; with M14 melanoma it was 101%.

In the case of `COC(=O)C(c1ccccc1)C(CC(=O)c1ccccc1)c1ccccc1` (stereo not drawn), the growth with NCI-H23 lung was 78.3%; in the assay on NCI-H226 lung, 75.1%; in the assay on NCI-H322M lung it was 75.6%; in the assay on HOP-62 NSCLC, 91.4%; with NCI-H460 lung it was 109%; with HOP-92 NSCLC it was 62.6%. For the same molecule, the growth was 61.9% with NCI-H522 lung; 95.4% with A549/ATCC NSCLC; 106% in the assay with 786-0 renal; 105% in the assay with COLO 205 colon; 95.8% in the assay on DU-145 prostate; 73.1% in the assay on K-562 leukemia. The growth was 69.7% in the assay on MALME-3M melanoma; 98.1% with MDA-MB-231 breast; 80.9% in the assay with RXF 393 renal; 83.8% with SF-268 CNS; 79.9% with SF-295 CNS; 98.6% with SF-539 CNS. Further, the growth with UACC-257 melanoma was 101%; in the assay on M14 melanoma, 103%.

In the case of `CC(=O)OC1CCC2(C)C(CCC3C4CC=C(C(C)=O)C4(C)OC(=O)CC32)C1` (stereo not drawn), the growth is 34.7% with NCI-H23 lung; 45% in the assay on NCI-H226 lung; 95.7% with NCI-H322M lung; 61% in the assay on HOP-62 NSCLC; 78.1% in the assay on NCI-H460 lung; -21.2% (active) in the assay with HOP-92 NSCLC. The growth in the assay on NCI-H522 lung was -81.1% (active); with A549/ATCC NSCLC, 59.1%; with 786-0 renal, 64%; with COLO 205 colon, 2.72% (active); in the assay on DU-145 prostate, 38.2%; in the assay with K-562 leukemia it was -12.4% (active). The growth was -25.6% (active) in the assay on MALME-3M melanoma; 35.3% in the assay with MDA-MB-231 breast; -60.5% (active) in the assay on RXF 393 renal; 53% in the assay with SF-268 CNS; 73.1% with SF-295 CNS; 61.7% with SF-539 CNS. In addition, the values for the growth in the assay with UACC-257 melanoma and with M14 melanoma were -74.9% (active) and -31.6% (active), respectively.

For the molecule `C/C(=C(/c1ccccc1)c1ccc(OCC(O)CN2CCOCC2)cc1)c1ccccc1` (stereo not drawn), the growth is 101% with NCI-H23 lung; 96.6% in the assay on NCI-H226 lung; 95.4% with NCI-H322M lung; 90.1% in the assay on HOP-62 NSCLC; 92.6% in the assay on NCI-H460 lung; 80.2% in the assay with HOP-92 NSCLC. In addition, the growth in the assay on NCI-H522 lung is 73.3%; with A549/ATCC NSCLC, 87.2%; with 786-0 renal, 67.1%; with COLO 205 colon, 69.4%; with DU-145 prostate, 98.1%; in the assay with K-562 leukemia it was 19.7%. Besides, the growth in the assay on MALME-3M melanoma is 75.3%; with MDA-MB-231 breast, 104%; in the assay with SF-268 CNS, 104%; in the assay on SF-295 CNS it was 108%; in the assay with SF-539 CNS, 74.2%; in the assay on UACC-257 melanoma, 93.4%. Also, the growth with M14 melanoma is -45.1% (active).

Turning to `CN1CCN(CC#CCNC(=O)[C@]23CCC(C)(C)C[C@H]2C2=CC[C@@H]4[C@@]5(C)Cc6c([nH]c7ccccc67)C(C)(C)[C@@H]5CC[C@@]4(C)[C@]2(C)CC3)CC1`, the growth with NCI-H23 lung is 95.8%; in the assay with NCI-H226 lung, 93.9%; with NCI-H322M lung, 88.7%; in the assay with HOP-62 NSCLC, 91.9%; in the assay on NCI-H460 lung, -25.3% (active); with HOP-92 NSCLC, 52.7%. For the same molecule, the growth in the assay on NCI-H522 lung was 67%; in the assay with A549/ATCC NSCLC, 52.8%; in the assay on 786-0 renal it was 64.5%; in the assay with COLO 205 colon it was 51.2%; in the assay on DU-145 prostate, 61.9%; with K-562 leukemia, 1.31% (active). The growth with MALME-3M melanoma was 26.6%; in the assay on MDA-MB-231 breast, 74.1%; in the assay with RXF 393 renal, 66.5%; in the assay on SF-268 CNS it was 70%; in the assay on SF-295 CNS it was 108%; with SF-539 CNS, 82.6%. Further, the growth is 82.2% with UACC-257 melanoma and 51.5% in the assay with M14 melanoma.
